For 22 compounds, Potency, cytotoxicity increase and activity change, negative = cytotoxicity results are on record in PubChem BioAssay (Tox21).

The nature of assay [1]: A CellTox Green Cytotoxicity Assay to monitor cytotoxicity in HepG2 cells - 0 hour (AID 1224882). Note: nearly all actives have a fitted effect of over 35% in size. An outline of the steps:
(§1)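 Continuous culture of HepG2 cells with a membrane-impermeant DNA dye; rising fluorescence marks dead cells. Compound exposure lasted up to 40 h at 37 C, with reads every 8 h from 0 h.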

A short description of assay [2]: A CellTox Green Cytotoxicity Assay to monitor cytotoxicity in HepG2 cells - 32 hour (AID 1224883). Note: nearly all actives have a fitted effect of over 50% in size. Note: potency is the fitted concentration of half-maximal effect. An outline of the steps:
as §1

The nature of assay [3]: A CellTox Green Cytotoxicity Assay to monitor cytotoxicity in HEK293 cells - 8 hour (AID 1224884). Note: nearly all actives have a fitted effect of over 35% in size. An outline of the steps: (§2)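 Each value comes from one timepoint of a single continuous run in which HEK293 cells with CellTox Green were exposed to compound for up to 40 h at 37 C, dye fluorescence rising with cell death.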
Assay [4] is described as follows: qHTS RealTime-Glo MT Cell Viability Assay in HepG2 cells - 16 hour (AID 1224885). Note: nearly all actives have a fitted effect of over 50% in size. An outline of the steps:
(§3)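 Cells + NanoLuc/prosubstrate dispensed (600 cells/well) → 5 h at 37 C/5% CO2 → compounds in DMSO transferred → 40 h incubation at 37 C, luminescence read at 0, 8, 16, 24, 32, 40 h.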
On the technique in general: qHTS replaces the single test concentration by a dilution series.

Assay [5] in a line: qHTS RealTime-Glo MT Cell Viability Assay in HEK293 cells - 24 hour (AID 1224886). For activity change, negative = cytotoxicity: top concentration of the series differs between compounds. Note: nearly all actives have a fitted effect of over 50% in size. Note: potency is the fitted concentration of half-maximal effect. An outline of the steps:
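Tox21 10K qHTS, HEK293, 600 cells/well, RealTime-Glo reagent co-dispensed with cells; 5 h preincubation, compound by pintool, 37 C, luminescence at 0–40 h.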

Assay [6] in a line: qHTS RealTime-Glo MT Cell Viability Assay in HEK293 cells - 8 hour (AID 1224887). Note: top concentration of the series differs between compounds; nearly all actives have a fitted effect of over 50% in size. An outline of the steps: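 qHTS format; HEK293 cells with NanoLuc/prosubstrate reagent, 37 C/5% CO2 for 5 h pre-dosing; compounds 23 nL in DMSO; luminescence at each time point reflects viable cells.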
Assay [7] is described as follows: A CellTox Green Cytotoxicity Assay to monitor cytotoxicity in HEK293 cells - 16 hour (AID 1224888). Note: nearly all actives have a fitted effect of over 35% in size. An outline of the steps:
as §2

Assay [8] in a line: qHTS RealTime-Glo MT Cell Viability Assay in HepG2 cells - 0 hour (AID 1224889). Note: nearly all actives have a fitted effect of over 50% in size. Note: potency is the fitted concentration of half-maximal effect. An outline of the steps: as §3
The nature of assay [9]: A CellTox Green Cytotoxicity Assay to monitor cytotoxicity in HepG2 cells - 8 hour (AID 1224890). Note: nearly all actives have a fitted effect of over 45% in size. An outline of the steps: as §1
Assay [10] is described as follows: qHTS assay to identify small molecule antagonists of the estrogen receptor alpha (ER-alpha) signaling pathway using the BG1 cell line in the presence of 0.1 nM 17-beta-estradiol - cell viability counter screen (AID 1259241). Note: nearly all actives have a fitted effect of over 40% in size. An outline of the steps: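 Estradiol-stimulated (0.1 nM) VM7Luc4E2 cells exposed to compounds 22 hr; viability measured by fluorescence of cleaved CellTiter-Fluor substrate after 30 min.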

Values joined by “and” are separate entries in the source; they are usually repeats but may differ in a detail not shown here. Equal entries are not always repeated. Inconclusive results are not listed. The source holds several records for some structures; these can differ, active in one and inactive in another. Active and inactive are the calls of the source. Calls come from the whole dose curve; as a rule, active = well fitted curve in the direction sought with a large enough effect in the repeat runs; inconclusive = weak or mixed curves; inactive = no such curve, though single readings can be large; an effect the other way counts as inactive or inconclusive.
% is set by controls: 0 for no effect and ±100 for the full control effect.

For `C=C[Si](OCCOC)(OCCOC)OCCOC`, the Potency entry in assay [1], in assay [2], in assay [3], in assay [4], in assay [5] and in [6] was “inactive” each time. Also, the Potency result in assay [7], in assay [8], in assay [9] and in assay [10] was “inactive” throughout.

Turning to `c1ccc2c(c1)[nH]c1ccccc12`, the Potency entry in [1], in assay [2], in assay [3], in [4], in assay [5] and in assay [6] was “inactive” throughout. Besides, the Potency result in assay [7], in [8], in assay [9] and in assay [10] was “inactive” each time.

As for `CC/C=C\C/C=C\C/C=C\CCCCCCCC(=O)O`, the Potency result in assay [1], in [2], in assay [3], in [4], in assay [5] and in assay [6] was “inactive” in each case. Also, the Potency entry in [7], in assay [8], in [9] and in [10] was “inactive” in each case.

For `CC(=O)O[C@]1(C(C)=O)CC[C@H]2[C@@H]3C=C(C)C4=CC(=O)CC[C@]4(C)[C@H]3CC[C@@]21C`, the Potency entry in [1], in assay [2], in [3], in [4], in assay [6] and in assay [7] was “inactive” each time. The Potency entry in assay [9] and in assay [10] was “inactive” each time. Moreover, the Potency in [5] is 19.5 µM (active).

Take `CC(=O)Oc1c(C)c(C)c2c(c1C)CC[C@@](C)(CCC[C@H](C)CCC[C@H](C)CCCC(C)C)O2`: the Potency entry in [1], in assay [2], in assay [3], in assay [4], in [5] and in assay [6] was “inactive” in each case. The Potency entry in assay [7], in assay [9] and in [10] was “inactive” each time.

For the compound `CC(C)[N+](C)(CCOC(=O)C1c2ccccc2Oc2ccccc21)C(C)C`, the Potency result in assay [1], in assay [2], in assay [3], in [4], in [5] and in assay [6] was “inactive” throughout. Moreover, the Potency entry in assay [7], in assay [8], in assay [9] and in [10] was “inactive” each time.

For `CCCN1C=CN(C)C1`, the Potency entry in [1], in assay [2], in assay [3], in assay [4], in [5] and in [6] was “inactive” each time. For the same compound, the Potency result in assay [7], in [9] and in assay [10] was “inactive” in each case.

As to `C=CCCCCCCCCCC`, the Potency result in [1], in assay [2], in assay [3], in [4], in assay [5] and in [6] was “inactive” each time. Further, the Potency entry in [7], in assay [8], in [9] and in assay [10] was “inactive” each time.

As to `O=C1CCc2ccccc2O1`, the Potency result in [1], in assay [2], in [3], in assay [4], in [5] and in [6] was “inactive” throughout. The Potency entry in assay [7], in [8], in [9] and in assay [10] was “inactive” each time.

In the case of `O=C(O)COCCN1CCN(C(c2ccccc2)c2ccc(Cl)cc2)CC1` (stereo not drawn), the Potency entry in assay [1], in [2], in assay [3], in assay [4], in assay [5] and in [6] was “inactive” in each case. The Potency entry in assay [7], in assay [9] and in assay [10] was “inactive” in each case.

With `CCCCCCCCCCCCO`, the Potency entry in assay [1], in assay [2], in [3], in assay [4], in assay [5] and in assay [6] was “inactive” throughout. For the same compound, the Potency result in [7], in assay [8], in assay [9] and in assay [10] was “inactive” in each case.

Turning to `O=[Se](O)O`, the Potency result in assay [1], in [3], in [4], in [6], in assay [7] and in assay [8] was “inactive” throughout. Moreover, the Potency entry in assay [9] and in assay [10] was “inactive” each time. Besides, in [2], the Potency was 24.6 µM (active). In assay [2], the cytotoxicity increase is 9.15% [at 15.8 µM] (inactive). Also, the activity change, negative = cytotoxicity in assay [5] is -26.2% [at 15.8 µM] (inactive).

As to `Cc1ccc(C(C)(C)C)cc1`, the Potency entry in [1], in assay [2], in [3], in [4], in assay [5] and in assay [6] was “inactive” throughout. The Potency entry in assay [7], in assay [9] and in assay [10] was “inactive” each time.

As to `CC(=O)O[C@]1(C(C)=O)CC[C@H]2[C@@H]3C=C(Cl)C4=CC(=O)CC[C@]4(C)[C@H]3CC[C@@]21C`, the Potency result in assay [1], in [2], in assay [3], in [4], in assay [6] and in assay [7] was “inactive” in each case. Moreover, the Potency result in assay [9] and in assay [10] was “inactive” throughout. Besides, the Potency in assay [5] is 21.8 µM (active); in assay [8], 346 nM (active) and 477 nM (active).

For `CCCCCC=O`, the Potency entry in [1], in assay [2], in assay [3], in [4], in [5] and in assay [6] was “inactive” in each case. Besides, the Potency entry in assay [7], in assay [9] and in assay [10] was “inactive” each time.

On to `CC1(C)C(C=C(Cl)Cl)C1C(=O)OCc1cccc(Oc2ccccc2)c1` (stereo not drawn), for which the Potency result in [1], in [2], in assay [3], in [4], in [5] and in [6] was “inactive” each time. For the same compound, the Potency entry in [7], in assay [8], in assay [9] and in [10] was “inactive” each time.

In the case of `C[C@]12CC[C@@H]3c4ccc(O)cc4CC[C@H]3[C@@H]1CC[C@@H]2O`, the Potency result in assay [1], in assay [3], in assay [4], in [6], in [7] and in assay [8] was “inactive” each time. Also, the Potency entry in [9] and in assay [10] was “inactive” each time. Further, the Potency in assay [2] was 43.6 µM (active) and inactive; in assay [5] it was 19.5 µM (active).

Regarding `CCCOCCO`, the Potency result in [1], in assay [2], in assay [3], in assay [4], in [5] and in assay [7] was “inactive” throughout. Moreover, the Potency entry in [8], in [9] and in [10] was “inactive” throughout.

As for `COCCOCCOCCO`, the Potency result in assay [1], in assay [2], in [3], in [4], in assay [5] and in assay [7] was “inactive” each time. Further, the Potency entry in assay [9] and in [10] was “inactive” each time.

`C=C1C[C@H]2[C@@H]3C=C(C)C4=CC(=O)CC[C@]4(C)[C@H]3CC[C@]2(C)[C@@]1(OC(C)=O)C(C)=O`: the Potency result in assay [1], in assay [2], in [3], in assay [4], in assay [6] and in [7] was “inactive” in each case. In addition, the Potency entry in [9] and in [10] was “inactive” in each case. In addition, the Potency in assay [8] was 1.41 µM (active) and 6.01 µM (active).

As for `Nc1ccc2c(c1)C(=O)c1ccccc1C2=O`, the Potency entry in [1], in [2], in assay [3], in assay [4], in [5] and in assay [7] was “inactive” throughout. Moreover, the Potency entry in assay [8], in [9] and in assay [10] was “inactive” each time.

Regarding `COC(=O)C(C)Oc1ccc(Oc2ncc(C(F)(F)F)cc2Cl)cc1` (stereo not drawn), the Potency entry in [1], in [2], in assay [3], in [4], in assay [7] and in [8] was “inactive” throughout. For the same compound, the Potency result in [9] and in [10] was “inactive” each time.
